Reference: the supplement of paper PMC6555819

Experiments:
Assay in all cases: PBM binding z-score (relative to random genomic background probes); higher = stronger binding; sequences stand for … in GC…GCGATTGACAGCGTAGAATGAAGG
[1] = test system: FXR:RXRa (NR concentration 270 nM, RXRa partner concentration 90 nM)
Outline: (§1)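 Probes were double-stranded and carried 34-nt variable regions with direct-repeat seeds, single-nucleotide variants, half-site ablations and random human genomic background sequences, printed on custom Agilent 4×180K protein-binding microarrays. Arrays were incubated 1 h with ligand-free nuclear receptor dimers in PBS pH 7.4, 2% milk, 0.02% Triton X-100, 1 mM DTT, 0.2 mg/mL BSA and 0.4 mg/ml salmon testes DNA. Antibodies against each partner (one per run) detected binding, and scanned fluorescence was regression-normalized. Binding z-scores use the random background probes as reference.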

[2] = test system: LXRa:RXRa (NR concentration 270 nM, RXRa partner concentration 90 nM)
Outline: as §1

[3] = test system: LXRa homodimer (NR concentration 270 nM)
Outline: as §1

[4] = test system: LXRb:RXRa (NR concentration 270 nM, RXRa partner concentration 90 nM)
Outline: as §1

[5] = test system: LXRb homodimer (NR concentration 270 nM)
Outline: as §1

[6] = test system: PPARa:RXRa (NR concentration 270 nM, RXRa partner concentration 90 nM)
Outline: as §1

[7] = test system: PPARg:RXRa (NR concentration 180 nM, RXRa partner concentration 90 nM)
Outline: as §1

[8] = test system: PPARg:RXRa 270nM:90nM, anti-RXR (NR concentration 270 nM, RXRa partner concentration 90 nM)
Outline: as §1

[9] = test system: PPARg:RXRa 30nM:10nM, anti-RXR (NR concentration 30 nM, RXRa partner concentration 10 nM)
Outline: as §1

[10] = test system: PPARg:RXRa 90nM:30nM, anti-RXR (NR concentration 90 nM, RXRa partner concentration 30 nM)
Outline: as §1

[11] = test system: PPARg:RXRa DBDmut IVT, anti-RXR (DBD mutation: RXRa K156A/R161A, NR concentration 270 nM, RXRa partner concentration 90 nM)
Outline: as §1

[12] = test system: PPARg:RXRa IVT, anti-PPARg (NR concentration 270 nM, RXRa partner concentration 90 nM)
Outline: as §1

[13] = test system: PPARg DBDmut:RXRa IVT, anti-PPARg (DBD mutation: PPARg1 K132A/R137A, NR concentration 270 nM, RXRa partner concentration 90 nM)
Outline: as §1

[14] = test system: PPARg DBDmut IVT, anti-PPARg (DBD mutation: PPARg1 K132A/R137A, NR concentration 270 nM)
Outline: as §1

[15] = test system: PPARg homodimer (NR concentration 180 nM)
Outline: as §1

[16] = test system: PXR:RXRa (NR concentration 270 nM, RXRa partner concentration 90 nM)
Outline: as §1

[17] = test system: PXR homodimer (NR concentration 270 nM)
Outline: as §1

[18] = test system: RARa:RXR (NR concentration 270 nM, RXRa partner concentration 90 nM)
Outline: as §1

[19] = test system: RARa homodimer (NR concentration 270 nM)
Outline: as §1

[20] = test system: RARb:RXRa (NR concentration 270 nM, RXRa partner concentration 90 nM)
Outline: as §1

Sequence | PBM binding z-score [1] | PBM binding z-score [2] | PBM binding z-score [3] | PBM binding z-score [4] | PBM binding z-score [5] | PBM binding z-score [6] | PBM binding z-score [7] | PBM binding z-score [8] | PBM binding z-score [9] | PBM binding z-score [10] | PBM binding z-score [11] | PBM binding z-score [12] | PBM binding z-score [13] | PBM binding z-score [14] | PBM binding z-score [15] | PBM binding z-score [16] | PBM binding z-score [17] | PBM binding z-score [18] | PBM binding z-score [19] | PBM binding z-score [20]
TCGAGTAGGTTACCAATGGGGCAATCAGCTTTCT | -0.178 | 1.28 | -0.627 | 0.776 | -1.22 | 1.27 | 0.44 | 1.02 | 1 | 1.13 | 3.39 | 2.82 | 0.0614 | 0.102 | -0.476 | 0.111 | -0.71 | 0.261 | -0.846 | 0.959
TAGCCTAGATCAGATCGGGCCAGTATACGCTATA | -0.847 | -1.11 | -0.829 | -1.18 | -1.2 | -1.18 | 0.218 | -0.582 | -0.499 | -0.448 | -0.0973 | 0.607 | -0.736 | -0.528 | -1.3 | -0.794 | -1.1 | -0.901 | -1.23 | -1.19
GGAACGAAGGCATTCGAGTTGATAGCATGGCGAT | -0.551 | -0.66 | -0.692 | -1.09 | -1.23 | -1.8 | 0.416 | -0.825 | -0.794 | -0.901 | -0.318 | -0.69 | -0.596 | -0.862 | -1.41 | -0.315 | -0.602 | -0.623 | -0.628 | -0.659
CCGAGTAGGTTATGGGGCAGTCAGGCAACGGTGA | 0.0419 | 0.326 | -0.0975 | 0.378 | -0.292 | 1.76 | 2.58 | 3.74 | 1.39 | 3.3 | 2.72 | 3.05 | -0.267 | -0.985 | 0.752 | -0.312 | 0.274 | -0.198 | 0.265 | 0.933
CAAACTAGGTCAAGGTAAAAGTCGGTTTGTGCCA | 3.54 | 2.52 | 0.259 | 1.97 | 0.356 | 4.86 | 8.27 | 7.09 | 4.93 | 6.9 | 8.78 | 8.76 | 1.41 | 0.73 | 1.61 | 1.54 | -0.0973 | 2.24 | 0.604 | 4.42
CGAGCGAGGGCATGAGTTGATAGCAAATGCCGAT | 0.5 | 0.467 | -0.292 | 0.175 | -1.07 | 0.945 | 0.571 | 0.44 | -0.503 | 0.0146 | 0.598 | 0.064 | -0.548 | -1 | -0.175 | 0.544 | -0.137 | 0.536 | -0.541 | 2.03
AGAACGAGGGCACGCTGAGTCGATAGCAGAGTAG | 0.534 | 0.569 | -0.415 | -0.0914 | -1.26 | 1.98 | 2.05 | 1.66 | 0.0721 | 0.871 | 4.27 | 3.81 | 0.34 | 0.0245 | -0.314 | 0.266 | -0.486 | 0.489 | -0.608 | 2.42
AAAACGAGGGCACGCTGAGTTGATAGCAGAGTAG | 0.97 | 0.877 | -0.416 | 0.344 | -0.954 | 2.42 | 2.99 | 2.58 | 0.579 | 1.87 | 5.62 | 5.01 | -0.17 | 0.145 | 0.283 | 1.5 | 0.139 | 0.828 | -0.23 | 2.65
CGTCCAAGGTCAATGCTAGGTAAGTGAAAGCATT | 5.28 | 4.48 | 0.161 | 3.61 | 0.552 | 5.13 | 3.69 | 4.15 | 0.806 | 2.86 | 2.99 | 3.27 | 0.401 | -0.137 | 1.55 | 3.28 | 0.34 | 3.5 | 0.168 | 4.88
ACTAGCAGGCGAAGGGTCACTCAAGATTAGTCCG | 2.18 | 2.19 | 0.132 | 2.12 | -0.71 | 3.72 | 5.6 | 5.62 | 3.86 | 6.27 | -0.0679 | 2.22 | -0.671 | -0.597 | 1.88 | 2.32 | -0.24 | 3.29 | -0.0684 | 3.31
AGAATGAAGTTATTAAGATCAGGGAATTGCGGTC | -0.377 | -0.535 | -0.241 | -0.514 | -0.42 | -0.386 | 0.173 | -0.222 | 0.106 | 0.114 | -0.0627 | -0.0866 | 0.409 | 0.313 | 0.538 | -0.219 | 0.044 | 0.183 | 0.224 | -0.286
CTACCAAGGTGAACATGGTCGTTGATTACTATTC | 0.63 | 0.673 | -0.0625 | 1.05 | -0.345 | 1.73 | 0.829 | 0.843 | 0.0499 | 0.359 | 2.77 | 2.62 | 0.872 | -0.0867 | 0.593 | 0.435 | -0.201 | 1.12 | 0.284 | 1.66
CGAACTAGGTCACTGACAGGACAGTGAATAGTAA | 3.05 | 2.26 | -0.0136 | 1.64 | -0.225 | 4.7 | 7.95 | 6.65 | 3.86 | 6.09 | 8.19 | 8.43 | 0.923 | 0.583 | 1.33 | 1.1 | -0.168 | 1.94 | -0.0785 | 3.9
CCTTACGGGTCACGAGGTTATAGTACGACGAGCG | 6.36 | 4.81 | 0.561 | 4.06 | 0.224 | 6.09 | 7.25 | 6.66 | 3.38 | 5.43 | 4.32 | 5.17 | 1.09 | 0.529 | 2.24 | 4.61 | 0.539 | 6.16 | 1.16 | 4.59
ATCGAAAGGTCGTGAGGGGAGTATACAGAAAGGC | 5.36 | 4.07 | 0.475 | 3.55 | 1.22 | 5.08 | 3.7 | 4.21 | 1.39 | 3.1 | 0.526 | 2.01 | 1.57 | 0.649 | 2.22 | 2.99 | 0.725 | 3.78 | 0.753 | 4.03
